Bioassay records: PubChem BioAssay, NMMLSC
CIT2 TOR yeast = modulators of CIT2-GFP expression in yeast, primary screen, S. cerevisiae, GFP fusion, multiplex flow cytometry, MLPCN library. GFP response vs DMSO, % at 10 µM. AID 2029, 2009. S. cerevisiae CIT2-GFP strain, 3 h; 100 means same as DMSO wells. 320,000 compounds, 0.065% hits;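 active = GFP response relative to DMSO above a set limit, near the screen mean plus 3 SD, cut at about 150% in these data; inconclusive = Fewer than 70 cells measured for a yeast strain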;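 note: ratio of well median GFP fluorescence to mean of DMSO wells on the plate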
Myeloid diff MLP = induction of myeloid progenitor differentiation, primary screen, cell-based, flow cytometry, MLPCN library; ER-HoxA9 myeloid progenitors, lysozyme-GFP differentiation; calls only at 10 µM; 360,000 compounds, 1% hits; AID 624256, 2012;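 active = normalized GFP-positive differentiation at or above the plate's own cutoff, the solvent-only control mean plus 3 SD; inconclusive = no clear call, values can overlap the other calls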;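 note: cells exposed to compound for four days before flow analysis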
LAP4 TOR yeast = modulators of LAP4-GFP expression in yeast, primary screen, S. cerevisiae, multiplex flow cytometry, MLPCN library; AID 2023, 2009; 320,000 compounds, 0.34% hits; GFP response vs DMSO, % at 10 µM; 3 h; median GFP as percent of DMSO wells;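 active = GFP response vs DMSO above a set limit, about the screen mean plus 3 SD, cut at about 150% in these data; inconclusive = under 70 cell events counted for the yeast strain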
RPL19A TOR yeast = RPL19A-GFP expression modulators in yeast, primary screen, cell-based, S. cerevisiae, multiplex flow cytometry, MLPCN | S. cerevisiae RPL19A-GFP strain, 3 h; stronger effect = lower value | percent response vs DMSO, % at 10 µM | 330,000 compounds, 0.3% hits;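 active = percent response vs DMSO below 50%; inconclusive = fewer than 70 events counted for the yeast strain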;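 note: median channel GFP fluorescence of the barcoded RPL19A-GFP strain; ratio of sample median GFP to plate DMSO average so 100% = DMSO; lower means less RPL19A-GFP as with rapamycin TOR inhibition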
MEP2 TOR yeast = modulators of MEP2-GFP levels in yeast, primary screen, S. cerevisiae, multiplex flow cytometry, MLPCN library | S. cerevisiae MEP2-GFP strain, 3 h; 100% = DMSO control level | GFP response vs DMSO, % at 10 µM | 330,000 compounds, 0.51% hits | AID 2016, 2009;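 active = GFP response versus DMSO above a set limit, roughly screen mean plus 3 SD, cut at about 180% in these data; inconclusive = fewer than 70 cells counted for a yeast strain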;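 note: median GFP fluorescence of the barcode-gated MEP2-GFP cells per well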
AGP1-GFP MLPCN = modulators of AGP1-GFP expression in yeast TOR pathway, primary screen, cell-based, multiplex flow cytometry, S. cerevisiae, MLPCN library. 3 h; GFP as percent of DMSO wells. GFP response vs DMSO, % at 10 µM. 320,000 compounds, 0.02% hits;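 active = GFP response relative to DMSO above a set limit, near screen average plus 3 SD, cut at about 150% in these data; inconclusive = fewer than 70 cells counted for the yeast strain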;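 note: median GFP channel fluorescence of the gated AGP1 strain per well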
* = called active by the depositor; [ ] = dose if it differs, or a comment. An excerpt weighted towards active compounds, which were near 1.8% of everything screened.

Screening CCN(CC)c1ccc(C(=O)O)cc1 returned CIT2 TOR yeast 96.7, Myeloid diff MLP inactive, LAP4 TOR yeast 99.0, RPL19A TOR yeast 98.1, MEP2 TOR yeast 96.1 and AGP1-GFP MLPCN 93.2.
Cc1ccc(-n2c(C)cc(/C([O-])=C(/C(=S)Nc3ccc(F)c(Cl)c3)[n+]3ccccc3)c2C)cc1 was read as CIT2 TOR yeast inconclusive, Myeloid diff MLP inactive, LAP4 TOR yeast 102.3, RPL19A TOR yeast 66.0, MEP2 TOR yeast 178.6*[may fluoresce violet] and AGP1-GFP MLPCN 33.4.
Cc1ccc(C(=O)CSc2nc3cccnc3n2C)cc1 was read as CIT2 TOR yeast 89.0, Myeloid diff MLP active, LAP4 TOR yeast 110.2, RPL19A TOR yeast 101.8, MEP2 TOR yeast 99.8 and AGP1-GFP MLPCN 98.5.
CCOC(=O)C1=C(c2ccccc2)N(C)C(=O)NC1c1ccc(OC(F)F)c(OC)c1 (configuration not stated) was read as CIT2 TOR yeast 101.3, Myeloid diff MLP active, LAP4 TOR yeast 102.6, RPL19A TOR yeast 101.1, MEP2 TOR yeast 106.0 and AGP1-GFP MLPCN 104.1.
Cc1ccc(C(=O)N/C(=C\c2ccc(-c3ccc(Br)cc3)o2)C(=O)NCCCN(C)C)cc1 was read as CIT2 TOR yeast 93.8, Myeloid diff MLP active, LAP4 TOR yeast 104.2, RPL19A TOR yeast 105.6, MEP2 TOR yeast 106.0 and AGP1-GFP MLPCN 101.4.
For COc1cc(/C=c2\sc3n(c2=O)CCCN=3)ccc1O the results were Myeloid diff MLP inactive, LAP4 TOR yeast 95.4, RPL19A TOR yeast 98.3, MEP2 TOR yeast 104.3 and AGP1-GFP MLPCN 102.3.
For Cc1ccc(O)c(C=Nc2cc(C)ccc2O)c1 the results were CIT2 TOR yeast 120.3, Myeloid diff MLP active, LAP4 TOR yeast 89.3, RPL19A TOR yeast 113.0, MEP2 TOR yeast 103.4 and AGP1-GFP MLPCN 107.7.
`CCOC(=O)C(Cc1c[nH]c2ccccc12)NC(=O)CNC(C)=O` (configuration not stated) gave CIT2 TOR yeast inconclusive, Myeloid diff MLP inactive, LAP4 TOR yeast inconclusive, RPL19A TOR yeast inconclusive, MEP2 TOR yeast inconclusive and AGP1-GFP MLPCN inconclusive.
COc1ccc(CN2C(=O)c3ccccc3C2=O)cc1C(=O)N(C)CC(=O)Nc1ccc(C)cc1 was read as Myeloid diff MLP inactive.
For CN1CCN(c2cc(=O)n(Cc3ccc(F)cc3)c(=O)[nH]2)CC1 the results were CIT2 TOR yeast 100.3, Myeloid diff MLP inactive, LAP4 TOR yeast 104.6, RPL19A TOR yeast 98.5, MEP2 TOR yeast 107.0 and AGP1-GFP MLPCN 97.1.
`CCOc1ccc(CNS(=O)(=O)c2ccc3c(c2)CC(=O)N3C)cc1` gave CIT2 TOR yeast inconclusive, Myeloid diff MLP inactive, LAP4 TOR yeast 72.5, RPL19A TOR yeast 17.5*[may fluoresce violet], MEP2 TOR yeast 169.9 and AGP1-GFP MLPCN inconclusive.
Screening CCOC(=O)c1nnc2ccnn2c1N returned CIT2 TOR yeast 101.7, Myeloid diff MLP inactive, LAP4 TOR yeast 98.2, RPL19A TOR yeast 102.5, MEP2 TOR yeast 106.8 and AGP1-GFP MLPCN 102.1.
Cc1ccc(-n2c(O)c(C=Nc3ccccc3-c3n[nH]c(=S)[nH]c3=O)c3ccccc3c2=O)c(C)c1 was read as CIT2 TOR yeast 101.7, Myeloid diff MLP inactive, LAP4 TOR yeast 115.2, RPL19A TOR yeast 101.8, MEP2 TOR yeast 100.1 and AGP1-GFP MLPCN 109.5.
CN(Cc1ccccc1)S(=O)(=O)c1ccc(C(=O)Nc2nnc(C3CC3)o2)cc1 was read as CIT2 TOR yeast 89.1, Myeloid diff MLP inactive, LAP4 TOR yeast 99.6, RPL19A TOR yeast 95.1, MEP2 TOR yeast 90.2 and AGP1-GFP MLPCN 95.5.
O=C(Nc1nc2ccccc2s1)C1c2ccccc2Oc2ccccc21 was read as CIT2 TOR yeast 92.8, Myeloid diff MLP active, LAP4 TOR yeast 112.7, RPL19A TOR yeast 98.2, MEP2 TOR yeast 103.5 and AGP1-GFP MLPCN 100.1.
For O=C(CN1CCN(CN2C(=O)NC3(CCCCCC3)C2=O)CC1)Nc1ccc(F)cc1 the results were CIT2 TOR yeast 94.5, Myeloid diff MLP inactive, LAP4 TOR yeast 90.3, RPL19A TOR yeast 98.2, MEP2 TOR yeast 90.8 and AGP1-GFP MLPCN 93.1.
For Cc1nn(C)c(C)c1S(=O)(=O)N(CC(=O)N1CCc2ccccc21)c1ccc(C(C)C)cc1 the results were CIT2 TOR yeast 96.8, Myeloid diff MLP active, LAP4 TOR yeast 98.2, RPL19A TOR yeast 99.0, MEP2 TOR yeast 106.1 and AGP1-GFP MLPCN 102.3.
Screening Cc1ccc(S(=O)(=O)c2nnn3c2nc(N2CCOCC2)c2ccccc23)cc1C returned CIT2 TOR yeast 99.2, Myeloid diff MLP inactive, LAP4 TOR yeast 91.5, RPL19A TOR yeast 102.5, MEP2 TOR yeast 95.1 and AGP1-GFP MLPCN 96.6.
Nc1c(C(=O)C2CC2)sc2nc(-c3cccs3)cc(C(F)(F)F)c12 was read as CIT2 TOR yeast 91.3, Myeloid diff MLP active, LAP4 TOR yeast 97.1, RPL19A TOR yeast 98.5, MEP2 TOR yeast 132.8 and AGP1-GFP MLPCN 94.3.
For Cc1ccccc1NC(=O)NC1(C(=O)N2CCN(C)CC2)CCCCC1 the results were CIT2 TOR yeast inconclusive, Myeloid diff MLP inactive, LAP4 TOR yeast 90.9, RPL19A TOR yeast 44.8*[may fluoresce violet], MEP2 TOR yeast 281.7*[may fluoresce violet] and AGP1-GFP MLPCN inconclusive.
Cn1nnnc1Sc1ncnc2scc(-c3cccc4c3sc3ccccc34)c12 was read as CIT2 TOR yeast 91.3, Myeloid diff MLP active, LAP4 TOR yeast 96.5, RPL19A TOR yeast 105.0, MEP2 TOR yeast 98.8 and AGP1-GFP MLPCN 99.4.
Screening Cc1ccc(NN2C(=O)C=CC2=O)cc1 returned CIT2 TOR yeast 98.7, Myeloid diff MLP inactive, LAP4 TOR yeast 95.7, RPL19A TOR yeast 104.5, MEP2 TOR yeast 101.5 and AGP1-GFP MLPCN 104.7.
COc1ccc2cc3cc(C(=O)N4CCCCC4C)oc3nc2c1 (configuration not stated) was read as CIT2 TOR yeast 95.5, Myeloid diff MLP active, LAP4 TOR yeast 101.8, RPL19A TOR yeast 98.5, MEP2 TOR yeast 97.6 and AGP1-GFP MLPCN 96.5.
For Cc1ccc(S(=O)(=O)Nc2cc(Cl)c(O)c3ncccc23)cc1 the results were CIT2 TOR yeast 103.2, Myeloid diff MLP inactive, LAP4 TOR yeast 154.0*, RPL19A TOR yeast 103.2, MEP2 TOR yeast 97.3 and AGP1-GFP MLPCN 98.7.
Screening N#C/C(=C/c1ccc(-c2cccc([N+](=O)[O-])c2)o1)C(=O)Nc1nc(-c2cccs2)cs1 returned Myeloid diff MLP inactive.
Screening O=C(NCCCN1CCOCC1)c1ccc(Sc2ccc(Br)cc2)c([N+](=O)[O-])c1 returned CIT2 TOR yeast 114.2, Myeloid diff MLP active, LAP4 TOR yeast 86.5, RPL19A TOR yeast 98.0, MEP2 TOR yeast 109.5 and AGP1-GFP MLPCN 91.3.
